This passage reports Potency results from PubChem BioAssay (NCATS).

The source made the active and inactive calls. No rule for the calls is given here. A value given as a limit tells only on which side of the number the result lay.
Potency is read from the fitted curve at half-maximal effect.

This assay concerns HIV-1 nucleocapsid protein NCp7 (binding to TG oligonucleotide). The assay can be described thus: HIV Nucleocapsid (AID 346).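 Also: potency is for inhibitors that block NC binding and lower polarization.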 The settings on record: HIV-1 NC / fluorescein-TGTGTGTG probe, fluorescence polarization. In outline:
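Inhibition of nucleocapsid binding to single-stranded 5'-TGTGTGTG probe (10 nM) was measured by fluorescence polarization after 1 hr at room temperature with 100 nM protein under high-salt, zinc-containing, reducing conditions.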
In the case of `CNc1nc(-c2cccc(C#N)c2)nc2ccccc12`, the Potency is > 20 µM (inactive).
For `c1ccc2c(NC3CCNCC3)nc(-c3ccoc3)nc2c1` the value was > 20 µM (inactive).
Then `CN(C)c1ncc2nc(-c3ccccc3)c(=O)n(C3CC3)c2n1`, with > 20 µM (inactive); and `N#Cc1ccccc1-c1nc(NCCN2CCOCC2)c2ccccc2n1`, with > 20 µM (inactive).
For `Cc1noc(C)c1C(=O)N1CCC[C@@]2(CCN(Cc3nccs3)C2)C1` the value was > 20 µM (inactive).
Consider `COc1ccccc1-c1cc(NCc2cccs2)ncn1`, for which the Potency was > 20 µM (inactive).
For `COCC(=O)N1CCC2(CC1)CN(C(=O)Nc1cccc(F)c1)C2` the value was > 20 µM (inactive); for `O=c1cnc2cnc(N3CCNCC3)nc2n1Cc1cccs1`, > 20 µM (inactive); for `O=c1c(-c2cc(F)cc(F)c2)nc2cncnc2n1-c1ccccc1`, > 20 µM (inactive).
For `O=c1cnc2cncnc2n1Cc1ccc(F)cc1`, the Potency was > 20 µM (inactive).
Then `O=S(=O)(c1ccccc1)N1CCC2(CCCN(c3cccc(-c4ccccc4)c3)C2)CC1`, with > 20 µM (inactive).
`COc1ccccc1-c1ccc2ncnc(N3CCNCC3)c2c1`: the Potency is > 20 µM (inactive).
Then `Cc1noc(C)c1C(=O)N1CCC[C@@]2(CCN(C(c3ccccc3)c3ccccc3)C2)C1`, with > 4 µM (inactive).
Turning to `CCNc1ncc2nc(C)c(=O)n(Cc3cccs3)c2n1`, the Potency is > 20 µM (inactive).
With `O=C(c1ccncc1)N1CCC2(CCCN(c3cccc(-c4ccccc4)c3)C2)CC1`, the Potency is > 20 µM (inactive).
Then `COc1ccc2[nH]cc(CCNc3nc(-c4ccoc4)nc4ccccc34)c2c1`, with > 20 µM (inactive).
Regarding `O=C(Oc1ccccc1)N1CCC[C@@]2(CCN(c3ccncc3)C2)C1`, the Potency is > 20 µM (inactive).
For `COCCn1c(=O)c(-c2cn(C)c3ccccc23)nc2cncnc21`, the Potency was 11.9 µM (inactive).
`CN(Cc1ccco1)c1cc(-c2cccnc2)ncn1`: the Potency is > 20 µM (inactive).
Then `CCNc1ncc2nc(-c3cccs3)c(=O)n(Cc3cccs3)c2n1`, with > 20 µM (inactive); and `CN(C)c1ncc2nc(CCc3ccccc3)c(=O)n(CCC#N)c2n1`, with > 20 µM (inactive).
For the compound `O=c1c(-c2ccccc2)nc2cnc(Nc3ccccc3)nc2n1C[C@H]1CCCO1`, the Potency was > 20 µM (inactive).
For `O=C(c1cnccn1)N1CCC2(CCN(Cc3nccs3)CC2)CC1` the value was > 20 µM (inactive); for `Cc1noc(C)c1-c1cc(NCc2cccnc2)ncn1`, > 20 µM (inactive).
On to `COc1ccc(Oc2ncc3nc(-c4cccs4)c(=O)n(Cc4cccc(OC)c4)c3n2)cc1`, for which the Potency is > 20 µM (inactive).
